Source: PubChem (National Center for Advancing Translational Sciences (NCATS))
Sm TGR inh – S. mansoni TGR enzyme inhibition | Q962Y6 | purified TGR, DTNB reduction, TNB absorbance 405 nm | Potency, µM (top dose mostly 114 µM), without a hit: top-dose activity change, negative = inhibition, usual class: inhibitors | 3% of 360,000 active | AID 485364; note: nearly all actives have a fitted effect of over 60% in size
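First, TGR (20 nM dispensed) and NADPH were mixed with compound. Second, a 15 min room-temperature incubation followed. Third, further NADPH and then DTNB were added to start the reaction. Finally, TNB absorbance was monitored kinetically.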
FMDV antiviral – blocks foot and mouth disease virus; Potency, µM (highest dose often 57.9 µM), for the others: at the highest dose activity change, negative = inhibition, actives largely listed as inhibitors; AID 1159524; 1.2% of 410,000 active; FMDV antiviral cell-based qHTS; calls by dose curve; tested in HEK293T cells; note: read-out not given here; nearly all actives have a fitted effect of over 45% in size
TbPYK inhibitor – T. brucei pyruvate kinase inhibition | Q57TT1 | TbPYK enzyme, Kinase-Glo Plus ATP luminescence, 45 min | Potency, µM (top dose mostly 76.8 µM), for inactives: top-dose activity, negative = inhibition, most hits filed as inhibitors | 0.12% of 410,000 active; note: nearly all actives have a fitted effect of over 50% in size
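Luminescent Kinase-Glo Plus end-point after 45 min room-temperature reaction of T. brucei pyruvate kinase started with 130 uM ADP (final). Buffer TEA 50 mM pH 7.2 with KCl, MgCl2, BSA, Tween-20; titration-based qHTS with fitted concentration-effect curves.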
RE007 growth inh – less growth of the S. pombe RE007 Vpr strain | Potency, µM (series often up to 92.2 µM), inactives show at the top dose activity change, negative = less growth, most hits filed as inhibitors | 0.21% of 360,000 active | S. pombe RE007 Vpr strain, BacTiter-Glo ATP luminescence, 24 h; active = well fitted falling curve with a large enough effect; inconclusive = small, poorly fitted or top-dose-only effect; inactive = no such curve, though single readings can be large or run the other way; note: nearly all actives have a fitted effect of over 50% in size
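Fission yeast strain RE007, carrying one chromosomally integrated HIV-1 vpr copy, was seeded at OD 0.01 in PMG+AL medium with 23 nL pinned compound. After 24 h at 30 °C and 99% humidity, viability was read by BacTiter-Glo luminescence.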
Active calls of the source: *; [ ] = another dose, or the depositor's remark. Rows were chosen to be rich in hits. Some 3.7% of all compounds tested hit in one or more screens of this group. Unless noted, calls come from the whole dose curve; as a rule, active = well fitted curve in the direction sought with a large enough effect; inconclusive = small, poorly fitted or top-dose-only effect, or another doubt; inactive = no such curve, though single readings can be large; an effect the other way counts as inactive or inconclusive. % is set by controls: 0 for no effect and ±100 for the full control effect; potency is the fitted concentration of half-maximal effect.

Results for CCC=CC[C@H]1C(=O)CC[C@@H]1CC(=O)OC ?
TbPYK inhibitor: -1%

Results for COc1ccc(NC(=O)c2c(-c3ccc(C)cc3)nnc3ccccc23)cc1Cl ?
Sm TGR inh: -5%; FMDV antiviral: 2%; TbPYK inhibitor: 1%[15.4 µM]

What do the screens show for `Cc1ccc(-c2cc(-c3ccc(C)cc3)[n+](-c3ccc(C(=O)[O-])cc3)c(-c3ccc(C)cc3)c2)cc1`?
Sm TGR inh: 13%; FMDV antiviral: 0%; TbPYK inhibitor: 0%; RE007 growth inh: -14%

What do the screens show for `CCOc1ccc(NC(=O)Cn2c(=O)n(Cc3ccc(C(=O)NCc4ccc5c(c4)OCO5)cc3)c(=O)c3ccccc32)cc1`?
Sm TGR inh: 5%; FMDV antiviral: -18%; TbPYK inhibitor: 2%

How did Cc1ccc(NNC(=O)c2ccno2)cc1Cl do in these assays?
Sm TGR inh: -2%; FMDV antiviral: -19%; TbPYK inhibitor: -2%; RE007 growth inh: 25%

How did CCN(CC)S(=O)(=O)c1cccc(C(=O)Nc2cc(C)cc(C)c2)c1 do in these assays?
Sm TGR inh: -16%; FMDV antiviral: 28%; TbPYK inhibitor: -2%; RE007 growth inh: 4%

How did CCOC(=O)C1CCN(C(c2cc3ccc(C)cc3[nH]c2=O)c2nnnn2C2CCCCC2)CC1 (centres undefined) do in these assays?
Sm TGR inh: 10µM*; FMDV antiviral: -19%; TbPYK inhibitor: 2%; RE007 growth inh: 13%

Results for COC(=O)C1=C(c2c(C)noc2C)C[C@@H]2CC[C@H]1N2C(=O)N1CCOCC1 ?
Sm TGR inh: 50µM*; FMDV antiviral: -1%; TbPYK inhibitor: 1%; RE007 growth inh: -4%

What do the screens show for `Oc1ccc(O)c(Cc2nc3ccccc3[nH]2)c1`?
Sm TGR inh: 6.3µM*; FMDV antiviral: -12%; TbPYK inhibitor: 2%; RE007 growth inh: -8%

How did CCC(c1nnc(SCc2nc3ccccc3s2)n1Cc1ccccc1)N(C)C (centres undefined) do in these assays?
Sm TGR inh: 0%; FMDV antiviral: 49%; TbPYK inhibitor: -15%; RE007 growth inh: 6%

What do the screens show for `CCC(=O)NC(c1ccccc1OC)c1ccc2cccnc2c1O` (centres undefined)?
Sm TGR inh: -16%; FMDV antiviral: -15%; TbPYK inhibitor: 2%; RE007 growth inh: -4%

Results for CCCn1cnc2c(c1=O)c1nc3ccccc3nc1n2CCC1=CCCCC1 ?
Sm TGR inh: -3%

How did O=C(NCC#CCOCc1ccccc1)c1ccccc1 do in these assays?
Sm TGR inh: 7.1µM*; FMDV antiviral: 1%; TbPYK inhibitor: 4%; RE007 growth inh: 2%

What do the screens show for `Cc1cnc(-n2ncc(C(=O)NCC(C)(C)N3CCOCC3)c2C)nc1-c1cccs1`?
FMDV antiviral: -2%

Results for O=C1CCCc2cc(S(=O)(=O)NCC3CCC(C(=O)NCc4ccccc4Cl)CC3)ccc2N1 (centres undefined) ?
Sm TGR inh: 2%; FMDV antiviral: 6%; TbPYK inhibitor: -6%

What do the screens show for `COc1ccc(CSc2nc3ccccc3[nH]2)cc1`?
Sm TGR inh: 19%; FMDV antiviral: -51%; TbPYK inhibitor: -10%; RE007 growth inh: 32µM*

Results for CC(=O)c1ccc(-n2c(CCC(=O)O)ccc2-c2ccc(Cl)cc2)cc1 ?
Sm TGR inh: 0%; FMDV antiviral: -15%; TbPYK inhibitor: 11%; RE007 growth inh: -7%

What do the screens show for `CCc1ccc(NC(=O)CC2C(=O)N(c3cccc(OC)c3)C(=O)N2Cc2ccco2)cc1` (centres undefined)?
Sm TGR inh: 40µM*; FMDV antiviral: -8%; TbPYK inhibitor: 2%

What do the screens show for `COc1ccc(C[C@H]2CN3C(=NC[C@@H]3C)N2CCNC(=O)CCC2CCCCC2)cc1`?
Sm TGR inh: 16µM*; FMDV antiviral: -7%; TbPYK inhibitor: 0%; RE007 growth inh: 7%

Results for Cc1cc(C)n(-c2ccc(C(=O)OC(C)C(=O)Nc3ccc(C(N)=O)cc3)cc2)n1 (centres undefined) ?
Sm TGR inh: 4%; FMDV antiviral: 35µM*; TbPYK inhibitor: 1%; RE007 growth inh: -17%

Results for COc1ccc2c(c1)CCc1cnc(-n3ncc(C(=O)N4CCN(CCO)CC4)c3C3CC3)nc1-2 ?
FMDV antiviral: -9%

Results for CCCc1nc2c(=O)n(C)c(=O)nc-2n(C)n1 ?
Sm TGR inh: inconclusive; FMDV antiviral: 2.5µM*; TbPYK inhibitor: -20%; RE007 growth inh: -14%
